Measurements: PubChem BioAssay AID488969 (Vanderbilt High Throughput Screening Facility, 2010)
Over roughly 110,000 compounds, “z-score” has its median near -0.1; the highest 2% begin near 2. The sample as a whole holds a higher share of the highest values than the screen did. Calls of active or inactive are those of the source.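 How the source made its calls: active means z-score in the third read window above 3 or below -3; inactive means the rest.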

Biological target: Metabotropic glutamate receptor 8 (Rattus norvegicus) (UniProt P70579)
Sequence (P70579 whole entry, looked up): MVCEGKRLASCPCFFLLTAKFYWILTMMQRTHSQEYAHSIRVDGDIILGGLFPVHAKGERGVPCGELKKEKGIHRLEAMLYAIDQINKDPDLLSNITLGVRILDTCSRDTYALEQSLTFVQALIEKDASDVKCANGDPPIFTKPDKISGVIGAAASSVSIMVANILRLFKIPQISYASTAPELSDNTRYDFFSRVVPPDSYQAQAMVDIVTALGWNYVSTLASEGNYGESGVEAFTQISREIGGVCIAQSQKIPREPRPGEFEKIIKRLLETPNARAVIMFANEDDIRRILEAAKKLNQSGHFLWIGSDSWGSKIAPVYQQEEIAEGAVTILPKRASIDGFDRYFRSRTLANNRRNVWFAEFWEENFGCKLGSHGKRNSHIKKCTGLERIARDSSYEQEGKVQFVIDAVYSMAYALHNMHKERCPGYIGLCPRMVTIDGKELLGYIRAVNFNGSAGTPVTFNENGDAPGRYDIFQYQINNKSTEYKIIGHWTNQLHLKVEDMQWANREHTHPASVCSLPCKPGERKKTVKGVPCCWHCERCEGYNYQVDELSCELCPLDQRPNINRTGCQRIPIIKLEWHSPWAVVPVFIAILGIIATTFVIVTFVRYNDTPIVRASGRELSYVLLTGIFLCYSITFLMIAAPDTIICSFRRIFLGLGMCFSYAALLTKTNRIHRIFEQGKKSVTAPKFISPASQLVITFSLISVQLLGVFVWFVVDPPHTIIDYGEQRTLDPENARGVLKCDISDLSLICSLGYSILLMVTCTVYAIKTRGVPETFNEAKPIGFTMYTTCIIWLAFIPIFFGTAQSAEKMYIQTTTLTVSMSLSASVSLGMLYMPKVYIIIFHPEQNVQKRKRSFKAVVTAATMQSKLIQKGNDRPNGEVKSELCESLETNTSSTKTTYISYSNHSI
Test: rat mGluR8 modulators via GIRK flux, primary screen, cell-based, thallium flux, HTS (AID 488969)
Conditions: HEK293 rat mGluR8, GIRK (G protein-gated inwardly rectifying potassium channel) thallium flux, FluoZin2; at 10 µM; stronger effect = higher value; submaximal glutamate (EC20) added with thallium

Structure (SMILES) | z-score
COc1cc(C=O)c(Br)cc1OC1CCCC1 | 2.09
C/C(=N\OCC(=O)Nc1ccc(F)c(F)c1F)c1cc2ccccc2o1 | -1.92
COC(=O)c1ccc(NC(=O)CSc2nnc(COc3ccccc3)n2C)cc1 | 11.8 (active)
C=CCNC(=O)CC(=O)N/N=C/c1ccc(F)cc1 | -0.18
CCn1c(-c2cc(-c3ccc(OC(C)C)cc3)nc3ccccc23)n[nH]c1=S | 1.25
N=c1oc2ccc3ccccc3c2cc1-c1nc(-c2ccccc2)cs1 | 3.16 (active)
CC(CCc1ccccc1)NC(=O)Cc1ccc([N+](=O)[O-])cc1 (stereo not drawn) | -1.51
COC(=O)c1ccc(Cl)c(NC(=O)CN(c2ccc3c(c2)OCO3)S(C)(=O)=O)c1 | 0.625
O=C(Nc1nnc(-c2ccc(Cl)cc2)o1)c1cccc(N2C(=O)CCC2=O)c1 | 3.29 (active)
CN1CCN(S(=O)(=O)c2ccc(NC(=S)NC(=O)c3ccccc3)cc2)CC1 | 0.103
Cc1ccc(NC(=S)N/N=C/c2ccc(Cl)c([N+](=O)[O-])c2)cc1 | -0.0758
CC(=O)Nc1ccc(NC(=O)CSCc2cnn(-c3ccccc3)c2-n2cccc2)cc1 | -0.225
Cc1ccc(OC(=S)Nc2ccc(O)cc2)cc1 | 0.0849
C=C(C)C1CC=C(CN2CCC(C(=O)OCC)CC2)CC1 (stereo not drawn) | 0.503
CN(CC(=O)Nc1cccnc1)S(=O)(=O)c1ccccc1 | -0.0827
CC(C)C(c1nnnn1C1CCCC1)N(C)C1CCCCC1 (stereo not drawn) | -0.559
CCOC(=O)c1cnc2c(C)cc(C)cc2c1Nc1ccc(S(=O)(=O)Nc2ncccn2)cc1 | -0.378
COc1ccc(-c2nc(N)n[nH]2)cc1 | -0.101
Cc1ccc(/C=N/n2c(-c3ccncc3)n[nH]c2=S)cc1 | 0.0356
CCCNC(=O)C1CNc2ccccc2O1 (stereo not drawn) | -0.2

Structure (SMILES) | z-score
Cc1ccccc1C(=O)NNC(=S)NC(=O)c1ccc(Cl)cc1Cl | 4.35 (active)
CCOC(=O)c1c(N)sc2c1CCC(CC)C2 (stereo not drawn) | 0.0842
CCc1c(C(=O)Nc2nnc(C3CC3)s2)csc1C | 1.09
CCOC(=O)c1sc2ncnc(NCc3ccco3)c2c1C | 14.7 (active)
O=C(NNC(=O)c1ccc2c(c1)OCO2)NC12CC3CC(CC(C3)C1)C2 | -0.287
CCC(=O)NC(=S)NNC(=O)c1ccc([N+](=O)[O-])cc1 | 0.17
O=C(COc1ccccc1)Nc1nccs1 | 1.35
COCc1cc(C)nc(Nc2ccc(C)cc2C)c1C#N | -0.225
Cc1ccc(-n2c(-c3ccccc3)n[nH]c2=S)cc1 | 0.357
CC(C)(C)c1ccc(NC(=O)COC(=O)c2ccc([N+](=O)[O-])s2)cc1 | 2.01
COc1ccc(Cl)cc1N(CC(=O)Nc1ccccc1SC)S(C)(=O)=O | 0.203
Cc1ccc(NC(=O)c2ccncc2)cc1[N+](=O)[O-] | -0.142
COc1ccc(C(=O)NCC(=O)NCC2COc3ccccc3O2)cc1 (stereo not drawn) | 1
CN(C)S(=O)(=O)c1cccc(NC(=O)COC(=O)CCSc2ccc(Cl)cc2)c1 | 0.722
CCC(C)NC(=O)Cn1c(COc2ccc(Cl)cc2Cl)nc2ccccc21 (stereo not drawn) | -2.32
Cn1cccc1Cc1nnc(SCC(=O)NC2CCCC2)n1-c1ccc(F)cc1 | 2.33
CCOC(=O)c1c(-c2ccccc2)nnn1-c1nc(OC)nc(N2CCOCC2)n1 | -0.476
COc1ccc(-c2nc(-c3cccc(C)c3)[nH]c(=O)c2C#N)cc1 | -0.296
CCOc1ccc(NC(=O)NCCCSC2CCCCC2)cc1 | 0.197
CCc1cc2c(N[C@@H](Cc3c[nH]c4ccccc34)C(=O)O)ncnc2s1 | -0.16

Structure (SMILES) | z-score
CCOC(=O)c1c(-c2ccc(Cl)cc2)c(C#N)c(=O)n(N)c1N | -0.497
CCOC(=O)Cc1csc(NC(=O)CSc2nc3sc(C(=O)O)c(C)c3c(=O)[nH]2)n1 | 0.0555
COCC(C)n1c(C)cc(C(=O)COC(=O)c2oc3ccccc3c2C)c1C (stereo not drawn) | -0.927
Cc1ccc(N(CC(=O)N2CCOCC2)S(=O)(=O)c2ccccc2)cc1 | 0.464
OCCCc1nc2n(n1)C(c1cccs1)C=C(c1ccccc1)N2 (stereo not drawn) | 2.68
CCOc1ccc(S(=O)(=O)N(CC(=O)Nc2cc(C)on2)Cc2ccccc2Cl)cc1 | -1.72
CCN1CCCC1CNc1ncnc2c1[nH]c1ccc(F)cc12 (stereo not drawn) | 2.55
COc1ccccc1C(=O)NC(=S)N1CCCc2ccccc21 | -0.0293
CCOC(=O)C1CCN(C(=O)c2cccc(Cl)c2)CC1 | 0.0552
CCN(CC)C(=O)C(Sc1ccccc1)c1ccccc1 (stereo not drawn) | 0.926
O=C(CC1Oc2ccccc2NC1=O)NC1CCCC1 (stereo not drawn) | -0.0976
COc1ccc(S(=O)(=O)N2CCC(C(=O)N3CCN(c4ccccc4OC)CC3)CC2)cc1 | -0.274
CCOC(=O)CC1ON(C)C(=O)N1c1ccc([N+](=O)[O-])cc1 (stereo not drawn) | 0.0464
COc1ccc(-n2c(N)c(C(=O)NCc3cccnc3)sc2=S)cc1 | 0.463
CCCCc1ccc(-c2nc(N)n[nH]2)cc1 | 2.99
CCCCC1CC(CSC(=N)N)OC1=O (stereo not drawn) | 0.732
Cc1ccc(Nc2c([N+](=O)[O-])cc(C(=O)N3CC(=O)Nc4ccccc43)cc2[N+](=O)[O-])c(C)c1 | -0.162
Cc1ccc(/C=N/Nc2nc(Cl)c(Cl)cc2Cl)s1 | 3.84 (active)
